Laboratory results from PubChem BioAssay (NCATS).
Records with an inconclusive call do not appear. The source made the active and inactive calls. Calls come from the whole dose curve; as a rule, active = well fitted inhibition curve with a large enough effect; inconclusive = small, poorly fitted or top-dose-only effect; inactive = flat fitted curve, though single readings scatter.

Assays:
Experiment in all cases: qHTS profiling for inhibitors of Plasmodium falciparum proliferation (AID 504749); note: nearly all actives have a fitted effect of over 60% in size;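 for activity, negative = inhibition: 0% = DMSO vehicle and full inhibition = artemisinin control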
Details in all cases: P. falciparum in erythrocytes, SYBR Green DNA, 72 h; series mostly up to 28.7 µM
DIV14 = tested on: DIV14
How it was run: (§1)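 Fluorescence of SYBR Green-bound parasite DNA, read at 485/535 nm, served as the growth measure. Infected erythrocytes were cultured with compound 72 h; artemisinin (0.29 uM) and DMSO wells defined the normalization range.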

DIV17 = tested on: DIV17
How it was run: as §1

DIV30 = tested on: DIV30
How it was run: as §1

Dd2 = tested on: Dd2
How it was run: as §1

ECU = tested on: ECU
How it was run: as §1

FAB9 = tested on: FAB9
How it was run: as §1

GB4 = tested on: GB4
How it was run: as §1

HB3 = tested on: HB3
How it was run: as §1

ICS = tested on: ICS
How it was run: as §1

JCK = tested on: JCK
How it was run: as §1

N140 = tested on: N140
How it was run: as §1

P93_24 = tested on: P93_24
How it was run: as §1

P94_40 = tested on: P94_40
How it was run: as §1

PAD = tested on: PAD
How it was run: as §1

PC15 = tested on: PC15
How it was run: as §1

PC26 = tested on: PC26
How it was run: as §1

PC49 = tested on: PC49
How it was run: as §1

SC27B = tested on: SC27B
How it was run: as §1

TAB109 = tested on: TAB109
How it was run: as §1

TAB113 = tested on: TAB113
How it was run: as §1
Potency is the fitted concentration of half-maximal effect.

CCOC(=O)CC(SP(=S)(OC)OC)C(=O)OCC (stereo not drawn)
inactive: Potency (DIV14) | Potency (DIV17) | Potency (DIV30) | Potency (Dd2) | Potency (ECU) | Potency (FAB9) | Potency (GB4) | Potency (HB3) | Potency (ICS) | Potency (JCK) | Potency (N140) | Potency (P93_24) | Potency (P94_40) | Potency (PAD) | Potency (PC15) | Potency (PC26) | Potency (PC49) | Potency (SC27B) | Potency (TAB109) | Potency (TAB113)

C[C@]12CC[C@@H]3c4ccc(OC(=O)N(CCCl)CCCl)cc4CC[C@H]3[C@@H]1CC[C@@H]2O
inactive: Potency (DIV14) | Potency (DIV17) | Potency (DIV30) | Potency (Dd2) | Potency (ECU) | Potency (FAB9) | Potency (GB4) | Potency (HB3) | Potency (ICS) | Potency (JCK) | Potency (N140) | Potency (P93_24) | Potency (P94_40) | Potency (PAD) | Potency (PC15) | Potency (PC26) | Potency (PC49) | Potency (SC27B) | Potency (TAB109) | Potency (TAB113)

c1ccc2c(c1)sc1ccccc12
inactive: Potency (DIV14) | Potency (DIV17) | Potency (DIV30) | Potency (Dd2) | Potency (ECU) | Potency (FAB9) | Potency (GB4) | Potency (HB3) | Potency (ICS) | Potency (JCK) | Potency (N140) | Potency (P93_24) | Potency (P94_40) | Potency (PAD) | Potency (PC15) | Potency (PC26) | Potency (PC49) | Potency (SC27B) | Potency (TAB109) | Potency (TAB113)

O=c1oc2ccccc2c(O)c1Cc1c(O)c2ccccc2oc1=O
inactive: Potency (DIV14) | Potency (DIV17) | Potency (DIV30) | Potency (Dd2) | Potency (ECU) | Potency (FAB9) | Potency (GB4) | Potency (HB3) | Potency (ICS) | Potency (JCK) | Potency (N140) | Potency (P93_24) | Potency (P94_40) | Potency (PAD) | Potency (PC15) | Potency (PC26) | Potency (PC49) | Potency (SC27B) | Potency (TAB109) | Potency (TAB113)

COc1c2c(cc3c1OCO3)CCN(C)C2
inactive: Potency (DIV14) | Potency (DIV17) | Potency (DIV30) | Potency (Dd2) | Potency (ECU) | Potency (FAB9) | Potency (GB4) | Potency (HB3) | Potency (ICS) | Potency (JCK) | Potency (N140) | Potency (P93_24) | Potency (P94_40) | Potency (PAD) | Potency (PC15) | Potency (PC26) | Potency (PC49) | Potency (SC27B) | Potency (TAB109) | Potency (TAB113)

COP(=S)(OC)Oc1ccc(SC)c(C)c1
inactive: Potency (DIV14) | Potency (DIV17) | Potency (DIV30) | Potency (Dd2) | Potency (ECU) | Potency (FAB9) | Potency (GB4) | Potency (HB3) | Potency (ICS) | Potency (N140) | Potency (P93_24) | Potency (P94_40) | Potency (PAD) | Potency (PC15) | Potency (PC49) | Potency (SC27B) | Potency (TAB109) | Potency (TAB113)

O=C1c2ccccc2C(=O)C1C(=O)C(c1ccccc1)c1ccccc1
inactive: Potency (DIV14) | Potency (DIV17) | Potency (DIV30) | Potency (Dd2) | Potency (ECU) | Potency (FAB9) | Potency (HB3) | Potency (JCK) | Potency (N140) | Potency (P93_24) | Potency (P94_40) | Potency (PAD) | Potency (PC15) | Potency (PC26) | Potency (PC49) | Potency (SC27B) | Potency (TAB113)

O=C1Nc2ccc(Cl)cc2C(c2ccccc2Cl)=NC1O (stereo not drawn)
inactive: Potency (DIV14) | Potency (DIV17) | Potency (DIV30) | Potency (Dd2) | Potency (ECU) | Potency (FAB9) | Potency (GB4) | Potency (HB3) | Potency (ICS) | Potency (JCK) | Potency (N140) | Potency (PC15) | Potency (PC26) | Potency (PC49) | Potency (SC27B) | Potency (TAB109) | Potency (TAB113)

CCOP(=S)(OCC)Oc1ccc2c(C)c(Cl)c(=O)oc2c1
active: Potency (P94_40) 11.2 µM | Potency (TAB113) 7.94 µM
inactive: Potency (DIV14) | Potency (DIV17) | Potency (Dd2) | Potency (ECU) | Potency (FAB9) | Potency (GB4) | Potency (HB3) | Potency (JCK) | Potency (PAD) | Potency (PC15) | Potency (PC26) | Potency (PC49)

CCCCC/C=C\C/C=C\C/C=C\C/C=C\CCCC(=O)NCC(=O)O
inactive: activity, negative = inhibition (DIV14) 7.6% [at 2.67 µM] | activity, negative = inhibition (DIV17) 1.26% [at 2.67 µM] | activity, negative = inhibition (DIV30) -7.28% [at 2.67 µM] | activity, negative = inhibition (Dd2) 0.222% [at 2.67 µM] | activity, negative = inhibition (ECU) -2.86% [at 2.67 µM] | activity, negative = inhibition (FAB9) 0.295% [at 2.67 µM] | activity, negative = inhibition (GB4) 5.94% [at 2.67 µM] | activity, negative = inhibition (HB3) -4.91% [at 2.67 µM] | activity, negative = inhibition (ICS) -4.84% [at 2.67 µM] | activity, negative = inhibition (JCK) 0.614% [at 2.67 µM] | activity, negative = inhibition (N140) -7.13% [at 2.67 µM] | activity, negative = inhibition (P93_24) -5.2% [at 2.67 µM] | activity, negative = inhibition (P94_40) -8.27% [at 2.67 µM] | activity, negative = inhibition (PAD) 4.88% [at 2.67 µM] | activity, negative = inhibition (PC15) 6.96% [at 2.67 µM] | activity, negative = inhibition (PC26) 8.23% [at 2.67 µM] | activity, negative = inhibition (SC27B) 0.575% [at 2.67 µM] | activity, negative = inhibition (TAB109) -11.7% [at 2.67 µM] | activity, negative = inhibition (TAB113) 3.88% [at 2.67 µM]

COC(=O)C(c1ccccc1)C1CCCCN1 (stereo not drawn)
inactive: Potency (DIV30) | Potency (ECU) | Potency (FAB9) | Potency (HB3) | Potency (ICS) | Potency (JCK) | Potency (N140) | Potency (P93_24) | Potency (P94_40) | Potency (PAD) | Potency (PC15) | Potency (PC26) | Potency (SC27B) | Potency (TAB109) | Potency (TAB113)

Cc1nnc2n1-c1ccc(Cl)cc1C(c1ccccc1)=NC2
inactive: Potency (DIV14) | Potency (DIV17) | Potency (Dd2) | Potency (ECU) | Potency (FAB9) | Potency (GB4) | Potency (HB3) | Potency (N140) | Potency (P93_24) | Potency (PAD) | Potency (PC15) | Potency (PC26) | Potency (PC49) | Potency (SC27B) | Potency (TAB113)
active: Potency (ICS) 8.91 µM

CCC1(c2ccccc2)C(=O)N(COC)C(=O)N(COC)C1=O
inactive: Potency (DIV14) | Potency (DIV17) | Potency (DIV30) | Potency (Dd2) | Potency (ECU) | Potency (FAB9) | Potency (GB4) | Potency (HB3) | Potency (ICS) | Potency (JCK) | Potency (N140) | Potency (P93_24) | Potency (P94_40) | Potency (PAD) | Potency (PC15) | Potency (PC26) | Potency (PC49) | Potency (SC27B) | Potency (TAB113)

C=CCN1C[C@H](C)N([C@H](c2ccc(C(=O)N(CC)CC)cc2)c2cccc(OC)c2)C[C@H]1C
inactive: Potency (DIV30) | Potency (JCK) | Potency (SC27B)
active: Potency (Dd2) 11.2 µM | Potency (ICS) 12.6 µM

CCCCCCCCCC(=O)O[C@H]1CC[C@H]2[C@@H]3CCC4=CC(=O)CC[C@@H]4[C@H]3CC[C@]12C
inactive: Potency (DIV14) | Potency (DIV17) | Potency (DIV30) | Potency (ECU) | Potency (FAB9) | Potency (GB4) | Potency (HB3) | Potency (JCK) | Potency (N140) | Potency (P93_24) | Potency (P94_40) | Potency (PAD) | Potency (PC15) | Potency (PC26) | Potency (PC49) | Potency (SC27B) | Potency (TAB109) | Potency (TAB113)
